Each structure is given as a SMILES string. Out of some 96,000 compounds screened, about 100 (0.1%) were called active. Many of the other results were omitted from the sample, so actives are more common in it than they were. Potency and affinity values are given separately. A number with no mark means an inactive call.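 Rule for the calls: active = displacement above 50% at 20 µM plus a fluorescence interference ratio under 1.5; inactive = the rest.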

The target in the test is Bcl-2-like protein 10 (Homo sapiens) (UniProt Q9HD36). The experiment in a line: Bcl-B/TR3 peptide binding disruption – biochemical, fluorescence polarization, FITC-TR3 peptide, selectivity assay for Bfl-1 inhibitor project, primary screen (AID 748).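 Note: plate controls were wells without compound for no effect and wells lacking Bcl-B protein for full effect.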 The conditions noted are these: FP displacement of FITC-TR3 peptide from Bcl-B; at 20 µM; stronger effect = higher value.
On to `O=C(O)c1cn[nH]c1-n1cnnn1`, for which the displacement is 0.2%. As for `Cc1ccc(S(=O)(=O)NNC(=O)C2Cc3c(ccc4ccccc34)O2)cc1` (centres undefined), the figure is -1.6%; as for `CC(=O)N1CCn2c3c(c(=O)c4cc(C)ccc42)CCC31` (centres undefined), 4.4%. As to `CCOC(=O)COc1ccc(S(=O)(=O)N2CCc3ccccc3C2)cc1`, the displacement is 0.4%. As for `Cc1ccc(S(=O)(=O)N2CCCN(S(=O)(=O)c3ccc(C)c(C)c3)CC2)cc1C`, the displacement was -11.3%. As for `O=C(CCN1CCc2ccccc2CC1)c1ccc2c(c1)OCCO2`, the figure is 19.8%; as for `CCOC(=O)C1C(C#N)=C(N)OC(C)=C1c1ccncc1` (centres undefined), 11.4%. Consider `c1coc(-c2nnc3sc(-c4cccs4)nn23)c1`, for which the displacement is 4.7%. As for `CCCC(=O)N1CCc2cc(-c3nc(N)sc3C)ccc21`, the displacement is 0.7%.

As for `CN1CCN(c2ccc(NC(=O)Cc3ccccc3)cc2)CC1`, the displacement was -5.5%. As for `O=C(CN1CCCCC1)Nc1cccc(-n2cnnn2)c1`, the figure is 5.6%; as for `O=C(CN1C(=O)NC2(CCc3ccccc32)C1=O)c1ccc2c(c1)OCCO2` (centres undefined), -13.7%. For the compound `COCCNC(=O)CCCn1c(=O)c2ccccc2n(CC(=O)NCCC2=CCCCC2)c1=O`, the displacement was -8.5%. Take `COc1cc(C(=O)NC2CC3CCCC(C2)N3CC(=O)Nc2ccccc2)cc(OC)c1OC` (centres undefined): the displacement is -5.3%.

For the compound `CN=CC1=C(O)c2ccccc2C1=O`, the displacement is -13.3%. Regarding `COc1ccc(/C=N/NC(=O)COc2ccccc2-c2ccccc2)cc1`, the displacement was -6.4%. As to `CC(C)Cn1c(N2CCN(C(=O)c3cccs3)CC2)nc2ccccc21`, the displacement is -1.5%. With `COc1ccccc1-c1nnc2sc(COc3ccccc3)nn12` the figure was 0.4%; with `Nc1nonc1OCCc1ccccc1`, 2.7%.

`Cc1c(N2C(=O)c3cccc4cccc(c34)C2=O)c(=O)n(-c2ccccc2)n1C`: the displacement is -13.8%. For `Cc1c(NC(=O)c2cc(-c3ccccc3)on2)c(=O)n(-c2ccccc2)n1C`, the displacement is 1.8%. Consider `O=C(Nc1ccc(F)cc1F)c1cc2ncc(Br)cn2n1`, for which the displacement is -2.9%.

For the compound `O=C(O)CN(c1ccc(F)cc1)S(=O)(=O)c1ccc2c(c1)OCCO2`, the displacement was -1.7%. With `O=c1[nH]c(=O)n(C2CCCO2)cc1Br` (centres undefined), the displacement was -6.3%. As to `COC(=O)c1cc(C(=O)OC)n(Cc2ccc(F)cc2)n1`, the displacement was -10.3%. Turning to `COc1ccccc1NC(=O)CNC(=O)c1ccc(F)cc1`, the displacement is -4.7%.

With `C/C(N)=C(/C#N)C(=O)CSc1nnc(Nc2ccccc2C)s1`, the displacement was 4.3%. With `NC(=O)c1cc(Cc2ccccc2)sc1NC(=O)c1ccco1` the figure was 0%. Consider `COc1ccccc1-n1c(C)nc2cc(C(=O)O)ccc21`, for which the displacement was -9.1%.

In the case of `O=C1CC(C(=O)O)S/C(=N\NC(=O)c2ccccc2)N1` (centres undefined), the displacement is 0%.

Regarding `Cc1ccc(SC(CC(=O)c2ccc(C)cc2)C(=O)O)cc1` (centres undefined), the displacement was -5%. `COc1ccc(CCNC(=O)c2c(-c3ccccc3)noc2C)cc1OC`: the displacement was -0.3%. As for `CCN(CC)S(=O)(=O)c1cc(C(=O)Nc2ccc(Cl)cn2)ccc1C`, the figure is -1.9%; as for `CC(C)(C)c1nnc2sc(SCCN3C(=O)c4ccccc4C3=O)nn2c1=O`, 2.7%; as for `CCOC(=O)c1nn(-c2ccccc2)c(=O)c2c(N)scc12`, -1.6%. With `Cc1ccc(C(=O)CSc2cc(C)nc(SCC(=O)c3ccccc3)n2)cc1` the figure was -6.6%. Turning to `Cc1cc(N)ccc1-n1c(C)ccc1C`, the displacement was -6.6%. Regarding `Cc1cc(C)c2c(=O)c3c(oc2c1)C(=O)N(CCO)C3c1cccc(O)c1` (centres undefined), the displacement is 3.4%. `COc1ccccc1-c1nn2c(-c3ccccc3Cl)nnc2s1`: the displacement was 5.7%. Take `CCOC(=O)N1CCC(NC(=O)C2CCCN(C(=O)N3CCOc4ccccc43)C2)CC1` (centres undefined): the displacement is 3.1%. In the case of `COc1cccc(OCC(=O)NC2CCCCC2)c1`, the displacement was -1.4%.

Take `CCOC(=O)c1[nH]c2cc3c(cc2c1NC(=O)CN1CCCCC1C)OCO3` (centres undefined): the displacement was 9.5%.

With `O=C1NCCCc2nc(Oc3ccccc3)sc21`, the displacement is 1.4%. As for `CCc1cn(S(=O)(=O)c2ccccc2OC)nc1N`, the displacement was -3.2%. Consider `O=C(O)c1cc(-c2ccco2)nc2ccccc12`, for which the displacement was 18.6%. Turning to `CN(C)S(=O)(=O)c1ccc(C(=O)Nc2nnc(Cc3ccccc3)s2)cc1`, the displacement is -6.2%.

Regarding `Cc1cccc(NC(=O)c2cc(-c3ccco3)nc3ccccc23)n1`, the displacement was 41.4%. For `CC(=O)Nc1ccc(NC(=O)Cn2cc3c(n2)CCCC3)cc1`, the displacement was -10.4%. With `CC1CCN(C(=O)c2ccc3c(c2NCCO)C(=O)c2ccccc2C3=O)CC1`, the displacement is 27.9%. `CCOc1ccc(N2C(=O)CC(N3CCN(C4CCc5ccccc5C4)CC3)C2=O)cc1` (centres undefined): the displacement was 5.4%. Take `CC1CCCN(c2oc(-c3cccc4ccccc34)nc2C#N)C1` (centres undefined): the displacement is 6.4%.

`Cc1cc(C)n(C(=O)CCN2C(=O)c3ccccc3C2=O)n1`: the displacement was -3.1%.

Take `O=C(O)Cn1nc2ccccc2n1`: the displacement is 3.4%. As to `CCOC(=O)c1cnc2cc3c(cn2c1=O)CCCC3`, the displacement was 0%. For `N#CCCN1CCN(CCC#N)CC1`, the displacement is -1.9%. `O=C(NCc1ccco1)c1cccs1`: the displacement is -12.3%. For `COc1ccc(C2Nc3ccccc3C(=O)N2c2ccc(C)cc2)cc1Cn1nc(C)c([N+](=O)[O-])c1C` (centres undefined), the displacement is 8.3%. Take `COc1ccc(C(=O)CCC(=O)N2CCN(c3ccc(N4CCOCC4)nn3)CC2)cc1`: the displacement was 4.3%. As for `Cc1ccc(Cc2cnc(NC(=O)C3CCCO3)s2)cc1` (centres undefined), the displacement was 0.1%. As to `COc1ccc(CNC(=O)COC(=O)c2cc(-c3ccco3)nc3ccccc23)cc1`, the displacement is 42.9%. On to `CCOC(=O)Cn1c(=O)oc2cc(S(=O)(=O)N3CCC(N4CCCCC4)CC3)ccc21`, for which the displacement was 10%.

Regarding `CCOc1ccccc1N(CC(=O)NC(C)(C)C)C(=O)Cn1nnc(-c2ccc(C)o2)n1`, the displacement is -3.4%.

With `CCOc1cc(C(=O)OCC(=O)NCc2ccco2)cc(OCC)c1OCC`, the displacement is 33.3%. On to `O=C(O)C(Cc1ccccc1)N1C(=O)c2ccccc2C1=O` (centres undefined), for which the displacement was 9.7%.

Regarding `O=[N+]([O-])c1ccc(-c2ccc(/C=N/c3c(-c4ccco4)nc4ccccn34)o2)cc1`, the displacement is 7.3%. Consider `COC(=O)c1ccccc1NC(=O)c1noc2c1CC(C(C)(C)C)CC2` (centres undefined), for which the displacement is -0.1%. Consider `Cc1cccc(C(=O)NNC2=C(C(=O)C(F)(F)F)CCC2)c1O`, for which the displacement is 10.3%. As to `Clc1ccc2nc(CN3CCCCCC3)cn2c1`, the displacement was -3.6%. Regarding `CCNC(=O)CN1c2cccc3cccc(c23)S1(=O)=O`, the displacement was -6.3%. For the compound `Cn1c(=O)[nH]c(=O)c2c1nc(Br)n2Cc1ccccc1Cl`, the displacement is -0.4%. On to `COc1ccccc1NC(=O)Cc1noc(CSc2cccc[n+]2[O-])n1`, for which the displacement was -8.6%.

On to `O=C(NCN1CCN(c2ccccc2F)CC1)c1cccnc1`, for which the displacement was -3.4%.

As to `O=C(Cc1cccs1)Nc1nnc(CCc2ccccc2)s1`, the displacement is -0.1%. Regarding `Cc1cc(=O)oc2ccc(OCC(=O)N3CCC(C)CC3)cc12`, the displacement was -6.2%. As for `CCOCCCNC(=O)C1CCN(C(=O)N(C)C)CC1`, the figure is 3.4%; as for `CC(=O)Nc1cc(S(=O)(=O)Nc2ccccc2C)c(C)cc1C`, -3.3%; as for `Cn1c(=O)[nH]c(=O)c2c1nc(Br)n2CC(O)c1ccccc1` (centres undefined), 6.4%. With `O=C1CN(C(=O)c2cnccn2)c2ccccc2N1`, the displacement was 7%.

For the compound `Cc1ccc(S(=O)(=O)Cc2ccc(C(=O)N3CCCCCC3)o2)cc1`, the displacement is 21.6%. As for `ON=Cc1cccn1-c1ccccc1`, the figure is 3.4%; as for `COc1ccc(Nc2nc(N3CCCC3)c3ccccc3n2)cc1`, 12.9%; as for `Cc1cc(C(=O)O)c(C)n1-c1ccccc1`, -1%. Regarding `O=C(OCC(=O)N1CCN(C(=O)c2ccco2)CC1)c1cc(-c2ccc(F)cc2)nc2ccccc12`, the displacement is 8.8%. As for `CCOc1cc(N2CCOCC2)c(OCC)cc1NC(=O)CN1C(=O)NC2(CCc3ccccc32)C1=O` (centres undefined), the displacement is -7.8%. In the case of `NC(=O)Cn1c(=O)n(CCCC(=O)NC2CCN(Cc3ccccc3)CC2)c(=O)c2ccccc21`, the displacement is 4.2%. As for `CC1(C)Cc2c(sc3c2c(=N)n(Cc2ccco2)c(=O)n3CC(=O)Nc2cccc(Cl)c2)CO1`, the figure is -38.7%; as for `CCCCOC(=O)Cn1c(=O)n(CC(=O)OCCCC)c2ccccc21`, 3.3%. Take `CCc1ccc2[nH]c(=O)c(C3C(C#N)=C(N)Oc4c3ccc3cccnc43)cc2c1` (centres undefined): the displacement was -4.7%. With `CCCCNC(=O)C1C2C=CC3(CN(Cc4ccc(C)cc4)C(=O)C13)O2` (centres undefined), the displacement is 2.1%.

In the case of `C=CCN1C(=O)CS/C1=N/c1nccs1`, the displacement is 1.8%. As for `COc1ccc(N=C2SC(CC(=O)Nc3ccccc3)C(=O)N2CC2CCCO2)cc1` (centres undefined), the displacement is -7.7%. As for `CCOC(=O)c1cnc(-n2nc(C)cc2C)nc1Nc1ccc(OC)cc1`, the figure is 0.6%; as for `Cc1csc(NC(=O)CSc2nnc(Cn3c(=O)sc4ccccc43)n2-c2ccccc2)n1`, -8.5%. Take `CCCCC(=O)NC1=NC(=O)C(C)(C)S1`: the displacement is -8%. For the compound `COc1ccc2nc(SCC(=O)/C(C#N)=C(\C)N)[nH]c2c1`, the displacement is -14.3%. On to `O=C(NCCO)c1ccc2nc(-c3ccco3)c(-c3ccco3)nc2c1`, for which the displacement was 26.6%. For `Cc1nnc(NC(=O)Cc2cccs2)s1`, the displacement is 40.2%.

Take `O=C(CC1C(=O)OCN1C(=O)OCc1ccccc1)OCC(=O)c1ccccc1` (centres undefined): the displacement is -0.3%.

For the compound `Cc1ccc(-n2c(SCC(=O)N3CCCC3)nc3c(c2=O)SCC3)cc1`, the displacement was 1%.
